# Reference: PubChem BioAssay (EPA / NIEHS)
# Inconclusive results are not listed. The source made the active and inactive calls. Rule for the calls, unless noted: active = hit-call score of the fitted dose curve at least 0.9, where 1 is the maximum; inconclusive = response in the unintended direction; inactive = score below 0.9.
# Assays:
# [1] = ATG_TCF_b_cat_CIS: Attagene CIS-FACTORIAL HepG2 Assay for human T-Cell-Factor with beta-catenin (TCF/b-cat) (AID 2282965; active = hit-call score of the fitted dose curve at least 0.9, where 1 is the maximum; inactive = score below 0.9); conditions: HepG2 TCF/beta-catenin cis-reporter transcription, actives raise or lower the signal
# Method in brief: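 Endogenous TCF/LEF activity read as reporter transcript level via RT-PCR and capillary electrophoresis fluorescence in transfected HepG2, 24 h exposure; gain or loss of signal fitted against DMSO controls.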
# [2] = ATG_TAL_CIS: Attagene CIS-FACTORIAL HepG2 Assay for human TAL Basal Promoter (AID 2282966; active = hit-call score of the fitted dose curve at least 0.9, where 1 is the maximum; inactive = score below 0.9;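 note: background control endpoint measuring basal TAL promoter reporter mRNA not a specific factor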); conditions: HepG2 Attagene cis-factorial TAL promoter reporter; actives raise or lower the signal
# Method in brief: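 RT-PCR plus capillary electrophoresis quantifies reporter mRNA induction in transiently transfected HepG2 cells after 24 h chemical treatment. DMSO serves as negative control and baseline for bidirectional fitting.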
# [3] = ATG_TGFb_CIS: Attagene CIS-FACTORIAL HepG2 Assay for human Transforming Growth Factor (TGF) (AID 2282967; active = hit-call score of the fitted dose curve at least 0.9, where 1 is the maximum; inactive = score below 0.9); conditions: HepG2 Attagene CIS TGFb reporter, mRNA transcription; actives raise or lower the signal
# Method in brief: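 Readout: fluorescently labeled reporter cDNA fragments resolved by capillary electrophoresis after RT-PCR. Transfected HepG2 cells dosed for 24 h; endogenous TF activity at TGFB1-linked cis element; gain or loss fitted relative to DMSO.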
# [4] = ATG_VDRE_CIS: Attagene CIS-FACTORIAL HepG2 Assay for human Vitamin D Receptor Element (VDRE) (AID 2282968; active = hit-call score of the fitted dose curve at least 0.9, where 1 is the maximum; inactive = score below 0.9); conditions: HepG2 VDRE cis-reporter transcription, actives raise or lower the signal
# Method in brief: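 Reporter mRNA induction, quantified by capillary electrophoresis of fluorescently labelled RT-PCR products, was read 24 h after dosing HepG2 cells carrying transiently transfected cis-regulated reporter units; gain or loss relative to DMSO.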
# [5] = biological target: Estrogen receptor (Homo sapiens) (UniProt P03372); experiment: ATG_ERa_TRANS: Attagene TRANS-FACTORIAL HepG2 Assay for human Estrogen Receptor alpha (ERa) (AID 2282970); conditions: HepG2 Attagene TRANS ERa GAL4 reporter, mRNA
# Method in brief: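 Cells: HepG2, transiently transfected. Construct: GAL4-UAS reporter units regulated by exogenous NR-Gal4 chimeras. Time: 24 h. Detection: reporter mRNA by RT-PCR, capillary electrophoresis, fluorescence. Baseline: DMSO, upward fitting.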
# [6] = biological target: X-box-binding protein 1 (Homo sapiens) (UniProt P17861); experiment: ATG_Xbp1_CIS: Attagene CIS-FACTORIAL HepG2 Assay for human X-box Binding Protein 1 (XBP1) (AID 2282972; active = hit-call score of the fitted dose curve at least 0.9, where 1 is the maximum; inactive = score below 0.9); conditions: HepG2 XBP1 cis-element reporter, Attagene multiplex; actives raise or lower the signal
# Method in brief: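 HepG2, transient MRTU transfection (cis-promoter driven), 24 h compound exposure. Total RNA → oligo(dT) RT → PCR → 6-FAM labeling → HpaI cut → CE. Bidirectional fit vs DMSO.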
# [7] = ATG_M_19_TRANS: Attagene TRANS-FACTORIAL HepG2 Assay for M19 Transcription Factor (Internal Marker) (AID 2282974); conditions: HepG2 Attagene TRANS-FACTORIAL M19 internal marker reporter
# Method in brief: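 Fluorescence of 6-FAM-labelled reporter cDNA fragments, separated by capillary electrophoresis, served as the readout. These derived from HepG2 cells carrying transfected GAL4-UAS reporter units after 24 h dosing, with DMSO as negative control.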
# [8] = ATG_GAL4_TRANS: Attagene TRANS-FACTORIAL HepG2 Assay for GAL4 (Internal Marker) (AID 2282976); conditions: HepG2 Attagene TRANS GAL4 internal marker reporter
# Method in brief: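 In transfected human HepG2 liver cells dosed 24 h, GAL4 reporter mRNA serves as a baseline marker. Detection by RT-PCR with fluorescent capillary electrophoresis, activity fitted upward relative to DMSO.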
# [9] = biological target: Oxysterols receptor LXR-beta (Homo sapiens) (UniProt P55055); experiment: ATG_LXRb_TRANS: Attagene TRANS-FACTORIAL HepG2 Assay for human Liver X Receptor beta (LXRb) (AID 2282981); conditions: HepG2 Attagene TRANS GAL4-LXRb reporter, mRNA
# Method in brief: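 Transient transfection HepG2 (multiplexed RTUs, GAL4-UAS); NR-Gal4 chimera; 24 h exposure; RNA → RT-PCR → 6-FAM primer extension → HpaI → CE; increase vs DMSO.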
# [10] = ATG_M_06_TRANS: Attagene TRANS-FACTORIAL HepG2 Assay for M06 Transcription Factor (Internal Marker) (AID 2282983); conditions: HepG2 Attagene TRANS M06 internal marker reporter
# Method in brief: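 Cells: HepG2, transient multi-reporter transfection. Exposure: 24 h. Detection: RT-PCR, 6-FAM labelling, HpaI digestion (2 h, 37 °C), capillary electrophoresis. Baseline: DMSO.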
# [11] = biological target: Transcriptional activator Myb (Homo sapiens) (UniProt P10242); experiment: ATG_Myb_CIS: Attagene CIS-FACTORIAL HepG2 Assay for human Myeloblastosis (Myb) Proto-Oncogene Transcription Factor (AID 2282986; active = hit-call score of the fitted dose curve at least 0.9, where 1 is the maximum; inactive = score below 0.9); conditions: HepG2 Attagene CIS-FACTORIAL Myb reporter transcription; actives raise or lower the signal
# Method in brief: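 Reporter transcript levels, quantified by fluorescent RT-PCR and capillary electrophoresis, serve as the read-out. Transfected HepG2 cells carrying cis-promoter reporter units are dosed for 24 hours, and curves are fitted bidirectionally against DMSO controls.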
# [12] = biological target: Nuclear receptor subfamily 1 group I member 3 (Homo sapiens) (UniProt Q14994); experiment: ATG_CAR_TRANS: Attagene TRANS-FACTORIAL HepG2 Assay for human Constitutive Androstane Receptor (CAR) (AID 2282969); conditions: HepG2 Attagene TRANS-FACTORIAL CAR reporter;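 note: activators raise reporter mRNA above DMSO so AC50 marks induction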
# Method in brief: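 Readout is reporter mRNA induction, quantified by fluorescent primer extension and capillary electrophoresis after RT-PCR. Cells were HepG2 transiently carrying chimeric NR-Gal4 constructs with GAL4-UAS reporters, treated for 24 h; activity scored upward from DMSO.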
# [13] = biological target: Estrogen-related receptor gamma (Homo sapiens) (UniProt P62508); experiment: ATG_ERRg_TRANS: Attagene TRANS-FACTORIAL HepG2 Assay for human Estrogen-Related Receptor gamma (ERRg) (AID 2282977); conditions: HepG2 Attagene TRANS reporter, ERRg transactivation;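 note: hits increase reporter signal over DMSO so potencies reflect activators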
# Method in brief: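 HepG2 cells transiently transfected with multiplexed GAL4-UAS reporter units driven by chimeric NR-Gal4 proteins; 24 h exposure. Reporter mRNA quantified by RT-PCR, fluorescent labelling, HpaI digestion and capillary electrophoresis; gain of signal vs DMSO.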
# [14] = biological target: Hepatocyte nuclear factor 4-alpha (Homo sapiens) (UniProt P41235); experiment: ATG_HNF4a_TRANS: Attagene TRANS-FACTORIAL HepG2 Assay for human Hepatocyte Nuclear Factor 4 alpha (HNF4a) (AID 2282982); conditions: HepG2 HNF4a transactivation reporter, mRNA readout
# Method in brief: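 Readout is fluorescent reporter-transcript fragments resolved by capillary electrophoresis after RT-PCR from HepG2 cells dosed for 24 h. Cells carried transfected GAL4-UAS reporter constructs measuring exogenous NR-GAL4 chimera activity; DMSO served as baseline.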
# [15] = ATG_M_32_TRANS: Attagene TRANS-FACTORIAL HepG2 Assay for M32 Transcription Factor (Internal Marker) (AID 2282984); conditions: HepG2 Attagene TRANS M32 internal marker reporter
# Method in brief: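 Measures reporter mRNA induction in human HepG2 liver cells after 24 h chemical treatment. Transcripts from transiently transfected GAL4-UAS reporter units are amplified, fluorescently labelled and sized by capillary electrophoresis; gain of signal relative to DMSO.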
# [16] = biological target: Nuclear receptor subfamily 4 group A member 2 (Homo sapiens) (UniProt P43354); experiment: ATG_NURR1_TRANS: Attagene TRANS-FACTORIAL HepG2 Assay for human Nuclear Receptor Related Protein 1 (NURR1) (AID 2282985); conditions: HepG2 Attagene TRANS reporter, mRNA readout
# Method in brief: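 Transient transfection of HepG2, human liver cells, with multiple GAL4-UAS reporter transcription units. Cells dosed 24 h, RNA isolated, reverse-transcribed, PCR-amplified, FAM-labelled, HpaI-digested, sized by capillary electrophoresis. DMSO served as negative control.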
# [17] = biological target: Glucocorticoid receptor (Homo sapiens) (UniProt P04150); experiment: ATG_GR_TRANS: Attagene TRANS-FACTORIAL HepG2 Assay for human Glucocorticoid Receptor (GR) (AID 2282978); conditions: HepG2 Attagene TRANS GR reporter, mRNA transcription;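 note: activators score as hits since higher reporter transcript over DMSO is fitted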
# Method in brief: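 Fluorescent capillary-electrophoresis quantitation of reporter mRNA is the readout, taken 24 h after dosing human HepG2 cells carrying transiently transfected GAL4-UAS reporter units activated by chimeric NR-GAL4 fusions; activity scored as induction over DMSO.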
# [18] = biological target: Steroid hormone receptor ERR1 (Homo sapiens) (UniProt P11474); experiment: ATG_ERRa_TRANS: Attagene TRANS-FACTORIAL HepG2 Assay for human Estrogen-Related Receptor alpha (ERRa) (AID 2282971); conditions: HepG2 Attagene TRANS reporter, ERRa transactivation
# Method in brief: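 Reporter transcripts from ERRa-Gal4 chimera activity measured in transiently transfected human HepG2 cells 24 hours after dosing, using RT-PCR with 6-FAM primer extension, HpaI digestion and capillary electrophoresis; DMSO is baseline.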
# [19] = biological target: Oxysterols receptor LXR-alpha (Homo sapiens) (UniProt Q13133); experiment: ATG_LXRa_TRANS: Attagene TRANS-FACTORIAL HepG2 Assay for human Liver X Receptor alpha (LXRa) (AID 2282980); conditions: HepG2 Attagene TRANS reporter, LXRa transactivation
# Method in brief: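 Chemical-induced reporter mRNA measured by RT-PCR with fluorescent labelling and capillary electrophoresis after 24 h dosing of transiently transfected HepG2 cells expressing exogenous NR-Gal4 chimeras; increases scored against DMSO baseline.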
# [20] = biological target: Bile acid receptor (Homo sapiens) (UniProt Q96RI1); experiment: ATG_FXR_TRANS: Attagene TRANS-FACTORIAL HepG2 Assay for Farnesoid X Receptor (FXR) (AID 2282979); conditions: HepG2 Attagene TRANS FXR-GAL4 reporter transcription;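 note: hits raise reporter mRNA above DMSO so AC50 marks FXR activation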
# Method in brief: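 Reporter transcripts from transfected HepG2 cells were measured 24 h after dosing, using RT-PCR with capillary electrophoresis of 6-FAM-labelled fragments. The read-out reflects activity of exogenous FXR-Gal4 chimera on GAL4-UAS units, with induction relative to DMSO.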
# Sequence of Nuclear receptor subfamily 1 group I member 3 (Homo sapiens) (Q14994 whole entry, looked up, the tested form may be a part): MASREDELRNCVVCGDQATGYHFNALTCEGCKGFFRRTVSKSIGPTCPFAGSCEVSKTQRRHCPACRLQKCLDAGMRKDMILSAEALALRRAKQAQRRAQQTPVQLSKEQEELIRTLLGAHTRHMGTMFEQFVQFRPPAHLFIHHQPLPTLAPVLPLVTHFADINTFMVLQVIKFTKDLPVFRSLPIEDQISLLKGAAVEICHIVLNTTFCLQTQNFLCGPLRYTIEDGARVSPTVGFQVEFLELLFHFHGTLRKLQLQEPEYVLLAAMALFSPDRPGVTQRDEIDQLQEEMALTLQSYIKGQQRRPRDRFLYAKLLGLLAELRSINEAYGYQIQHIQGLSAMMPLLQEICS
# Sequence of X-box-binding protein 1 (Homo sapiens) (P17861 whole entry, looked up): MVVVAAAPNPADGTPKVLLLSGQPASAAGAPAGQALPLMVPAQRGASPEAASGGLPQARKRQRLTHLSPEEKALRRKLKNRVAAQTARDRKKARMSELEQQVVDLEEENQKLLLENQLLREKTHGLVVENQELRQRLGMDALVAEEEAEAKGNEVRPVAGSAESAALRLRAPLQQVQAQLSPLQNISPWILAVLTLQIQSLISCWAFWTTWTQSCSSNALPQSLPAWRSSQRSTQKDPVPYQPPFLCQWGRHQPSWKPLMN
# Sequence of Transcriptional activator Myb (Homo sapiens) (P10242 whole entry, looked up): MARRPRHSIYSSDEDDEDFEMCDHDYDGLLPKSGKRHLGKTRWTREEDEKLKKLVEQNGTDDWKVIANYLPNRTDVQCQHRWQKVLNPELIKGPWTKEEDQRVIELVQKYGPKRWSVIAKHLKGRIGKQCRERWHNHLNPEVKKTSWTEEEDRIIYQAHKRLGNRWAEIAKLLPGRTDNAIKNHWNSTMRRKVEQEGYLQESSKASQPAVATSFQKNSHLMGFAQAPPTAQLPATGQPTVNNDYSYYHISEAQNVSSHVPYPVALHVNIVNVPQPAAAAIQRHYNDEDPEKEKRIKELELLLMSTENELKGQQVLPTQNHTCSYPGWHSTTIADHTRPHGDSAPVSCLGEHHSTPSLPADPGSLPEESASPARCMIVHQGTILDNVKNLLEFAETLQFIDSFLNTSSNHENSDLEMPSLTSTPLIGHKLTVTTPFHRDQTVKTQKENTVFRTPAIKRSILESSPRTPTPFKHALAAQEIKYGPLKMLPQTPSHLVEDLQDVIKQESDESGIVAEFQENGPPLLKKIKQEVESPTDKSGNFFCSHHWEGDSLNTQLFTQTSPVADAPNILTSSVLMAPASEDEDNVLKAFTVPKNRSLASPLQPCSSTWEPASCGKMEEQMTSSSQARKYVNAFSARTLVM
# Sequence of Nuclear receptor subfamily 4 group A member 2 (Homo sapiens) (P43354 whole entry, looked up, the tested form may be a part): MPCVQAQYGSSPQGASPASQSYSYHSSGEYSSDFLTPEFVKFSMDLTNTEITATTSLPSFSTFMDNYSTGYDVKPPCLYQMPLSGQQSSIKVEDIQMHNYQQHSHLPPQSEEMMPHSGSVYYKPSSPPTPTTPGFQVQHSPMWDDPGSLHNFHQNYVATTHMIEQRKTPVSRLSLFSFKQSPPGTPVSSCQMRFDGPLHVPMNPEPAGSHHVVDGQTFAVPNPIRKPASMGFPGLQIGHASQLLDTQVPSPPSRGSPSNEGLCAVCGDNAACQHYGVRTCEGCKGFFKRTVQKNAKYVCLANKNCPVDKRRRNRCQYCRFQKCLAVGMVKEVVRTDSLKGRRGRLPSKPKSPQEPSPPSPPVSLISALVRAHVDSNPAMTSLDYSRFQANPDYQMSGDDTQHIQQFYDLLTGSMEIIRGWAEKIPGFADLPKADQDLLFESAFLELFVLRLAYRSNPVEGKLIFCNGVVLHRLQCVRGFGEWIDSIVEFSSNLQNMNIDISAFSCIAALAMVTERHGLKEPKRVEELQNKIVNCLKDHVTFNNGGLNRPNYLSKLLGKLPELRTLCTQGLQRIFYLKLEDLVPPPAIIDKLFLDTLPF
# Sequence of Oxysterols receptor LXR-beta (Homo sapiens) (P55055 whole entry, looked up, the tested form may be a part): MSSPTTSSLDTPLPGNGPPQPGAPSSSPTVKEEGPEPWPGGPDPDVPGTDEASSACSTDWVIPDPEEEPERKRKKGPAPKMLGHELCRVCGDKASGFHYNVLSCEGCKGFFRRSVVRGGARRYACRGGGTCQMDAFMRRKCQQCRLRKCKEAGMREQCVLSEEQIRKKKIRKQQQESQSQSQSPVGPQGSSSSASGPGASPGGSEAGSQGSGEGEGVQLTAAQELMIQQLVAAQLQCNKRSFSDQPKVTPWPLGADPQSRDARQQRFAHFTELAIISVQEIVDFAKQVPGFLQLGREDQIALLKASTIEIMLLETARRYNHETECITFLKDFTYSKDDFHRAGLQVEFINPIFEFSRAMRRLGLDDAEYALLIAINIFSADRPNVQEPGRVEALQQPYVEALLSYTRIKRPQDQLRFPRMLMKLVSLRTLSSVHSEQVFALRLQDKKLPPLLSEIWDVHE
# Sequence of Bile acid receptor (Homo sapiens) (Q96RI1 whole entry, looked up, the tested form may be a part): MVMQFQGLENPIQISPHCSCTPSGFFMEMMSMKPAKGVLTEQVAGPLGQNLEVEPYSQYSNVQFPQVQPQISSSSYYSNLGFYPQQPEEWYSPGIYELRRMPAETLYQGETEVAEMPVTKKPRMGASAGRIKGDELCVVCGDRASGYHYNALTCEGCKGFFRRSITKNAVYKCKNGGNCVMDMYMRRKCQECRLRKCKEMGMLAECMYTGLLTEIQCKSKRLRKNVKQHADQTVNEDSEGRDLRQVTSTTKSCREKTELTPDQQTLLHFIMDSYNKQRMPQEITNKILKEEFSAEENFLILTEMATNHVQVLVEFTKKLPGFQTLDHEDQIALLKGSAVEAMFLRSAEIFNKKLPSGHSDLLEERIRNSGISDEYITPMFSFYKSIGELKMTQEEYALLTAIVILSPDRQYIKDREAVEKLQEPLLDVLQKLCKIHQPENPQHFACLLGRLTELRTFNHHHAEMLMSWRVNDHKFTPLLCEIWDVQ
# Sequence of Hepatocyte nuclear factor 4-alpha (Homo sapiens) (P41235 whole entry, looked up, the tested form may be a part): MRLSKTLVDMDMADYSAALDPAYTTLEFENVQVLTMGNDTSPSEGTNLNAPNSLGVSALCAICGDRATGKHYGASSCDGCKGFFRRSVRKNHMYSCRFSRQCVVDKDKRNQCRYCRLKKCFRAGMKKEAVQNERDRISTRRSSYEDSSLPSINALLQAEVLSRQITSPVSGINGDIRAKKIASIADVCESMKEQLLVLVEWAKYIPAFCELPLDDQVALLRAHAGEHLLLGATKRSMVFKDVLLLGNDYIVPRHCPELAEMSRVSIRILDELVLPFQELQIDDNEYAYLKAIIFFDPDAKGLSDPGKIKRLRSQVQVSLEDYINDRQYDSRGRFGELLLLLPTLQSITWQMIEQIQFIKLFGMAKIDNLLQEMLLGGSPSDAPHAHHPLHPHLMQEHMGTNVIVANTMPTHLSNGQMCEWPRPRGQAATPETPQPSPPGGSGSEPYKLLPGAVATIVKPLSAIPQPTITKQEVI
# Sequence of Oxysterols receptor LXR-alpha (Homo sapiens) (Q13133 whole entry, looked up, the tested form may be a part): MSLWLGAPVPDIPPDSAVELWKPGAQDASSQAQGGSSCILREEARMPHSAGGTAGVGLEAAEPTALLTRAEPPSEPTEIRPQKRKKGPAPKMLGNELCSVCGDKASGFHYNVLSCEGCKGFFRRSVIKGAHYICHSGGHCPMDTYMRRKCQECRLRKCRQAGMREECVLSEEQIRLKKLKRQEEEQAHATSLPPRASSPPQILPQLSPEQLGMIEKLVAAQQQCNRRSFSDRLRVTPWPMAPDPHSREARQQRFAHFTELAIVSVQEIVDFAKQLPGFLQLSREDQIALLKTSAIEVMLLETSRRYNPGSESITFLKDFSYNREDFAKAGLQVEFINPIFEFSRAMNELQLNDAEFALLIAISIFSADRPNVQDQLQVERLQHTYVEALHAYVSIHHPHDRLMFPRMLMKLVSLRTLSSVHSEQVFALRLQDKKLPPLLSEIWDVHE
# Sequence of Glucocorticoid receptor (Homo sapiens) (P04150 whole entry, looked up, the tested form may be a part): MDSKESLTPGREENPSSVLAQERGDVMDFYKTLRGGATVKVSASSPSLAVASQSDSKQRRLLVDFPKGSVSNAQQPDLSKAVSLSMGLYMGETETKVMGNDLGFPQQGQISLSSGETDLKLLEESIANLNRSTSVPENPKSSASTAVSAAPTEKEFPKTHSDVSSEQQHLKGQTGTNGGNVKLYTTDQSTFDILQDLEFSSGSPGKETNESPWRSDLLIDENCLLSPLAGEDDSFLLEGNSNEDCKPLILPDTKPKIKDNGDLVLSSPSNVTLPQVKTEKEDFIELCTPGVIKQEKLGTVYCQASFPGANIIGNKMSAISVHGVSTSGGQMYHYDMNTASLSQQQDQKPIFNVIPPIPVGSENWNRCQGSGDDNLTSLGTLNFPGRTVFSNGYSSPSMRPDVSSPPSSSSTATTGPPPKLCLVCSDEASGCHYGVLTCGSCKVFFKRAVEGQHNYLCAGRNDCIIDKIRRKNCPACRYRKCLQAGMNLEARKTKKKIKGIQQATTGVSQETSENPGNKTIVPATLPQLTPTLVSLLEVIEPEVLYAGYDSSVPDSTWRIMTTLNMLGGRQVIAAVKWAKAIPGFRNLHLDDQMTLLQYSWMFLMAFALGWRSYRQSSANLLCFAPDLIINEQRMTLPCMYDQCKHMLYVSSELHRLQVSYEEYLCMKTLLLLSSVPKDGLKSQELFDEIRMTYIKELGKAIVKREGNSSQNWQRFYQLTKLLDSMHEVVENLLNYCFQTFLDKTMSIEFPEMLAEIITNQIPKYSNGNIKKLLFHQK
# Sequence of Estrogen-related receptor gamma (Homo sapiens) (P62508 whole entry, looked up, the tested form may be a part): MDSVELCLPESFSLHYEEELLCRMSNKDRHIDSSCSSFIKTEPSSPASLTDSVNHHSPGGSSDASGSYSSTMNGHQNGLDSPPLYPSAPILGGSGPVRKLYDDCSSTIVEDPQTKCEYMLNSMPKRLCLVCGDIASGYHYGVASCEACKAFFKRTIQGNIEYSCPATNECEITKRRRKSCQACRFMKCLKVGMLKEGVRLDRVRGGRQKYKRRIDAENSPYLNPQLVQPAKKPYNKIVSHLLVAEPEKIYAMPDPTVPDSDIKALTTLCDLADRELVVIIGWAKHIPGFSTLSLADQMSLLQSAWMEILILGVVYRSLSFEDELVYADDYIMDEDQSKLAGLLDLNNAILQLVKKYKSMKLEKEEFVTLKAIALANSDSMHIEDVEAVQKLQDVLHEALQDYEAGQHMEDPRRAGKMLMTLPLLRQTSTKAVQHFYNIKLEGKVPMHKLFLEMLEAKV
structure (smiles),measurement,setting,value
CC(=O)OCCOCCOCCOC(C)=O,outcome,[1],inactive
same,outcome,[2],inactive
same,outcome,[3],inactive
same,outcome,[4],inactive
same,outcome,[5],inactive
same,outcome,[6],inactive
same,outcome,[7],inactive
same,outcome,[8],inactive
same,outcome,[9],inactive
same,outcome,[10],inactive
same,outcome,[11],inactive
CCCCCCC(=O)OCC,outcome,[1],inactive
same,outcome,[2],inactive
same,outcome,[3],inactive
same,outcome,[4],inactive
same,outcome,[12],inactive
same,AC50,[5],17.6 µM (active)
same,outcome,[6],inactive
same,outcome,[7],inactive
same,outcome,[13],inactive
same,outcome,[14],inactive
same,outcome,[10],inactive
same,outcome,[15],inactive
same,outcome,[16],inactive
same,outcome,[11],inactive
Cc1ccc(C)c(C)c1,outcome,[1],inactive
same,outcome,[2],inactive
same,outcome,[3],inactive
same,outcome,[4],inactive
same,outcome,[12],inactive
same,outcome,[6],inactive
same,outcome,[7],inactive
same,outcome,[17],inactive
same,outcome,[16],inactive
same,outcome,[11],inactive
Cc1cccc(Nc2cc(Cl)nc(SCC(=O)O)n2)c1C,outcome,[1],inactive
same,outcome,[2],inactive
same,outcome,[3],inactive
same,outcome,[4],inactive
same,outcome,[5],inactive
same,outcome,[6],inactive
same,outcome,[8],inactive
same,outcome,[17],inactive
same,outcome,[10],inactive
same,outcome,[11],inactive
NS(=O)(=O)c1cc2c(cc1Cl)NCNS2(=O)=O,outcome,[1],inactive
same,outcome,[2],inactive
same,outcome,[3],inactive
same,AC50,[4],4.41 µM (active)
same,outcome,[18],inactive
same,outcome,[6],inactive
same,outcome,[7],inactive
same,outcome,[8],inactive
same,outcome,[13],inactive
same,outcome,[17],inactive
same,outcome,[19],inactive
same,outcome,[9],inactive
same,outcome,[14],inactive
same,outcome,[10],inactive
same,outcome,[15],inactive
same,outcome,[16],inactive
same,outcome,[11],inactive
Nc1ccccc1N,outcome,[1],inactive
same,outcome,[2],inactive
same,outcome,[3],inactive
same,AC50,[4],34.8 µM (active)
same,outcome,[12],inactive
same,AC50,[6],51.8 µM (active)
same,outcome,[17],inactive
same,outcome,[19],inactive
same,outcome,[9],inactive
same,outcome,[14],inactive
same,outcome,[10],inactive
same,outcome,[15],inactive
same,outcome,[11],inactive
CN1CCN(Cc2cc(-c3ccc4[nH]c(=O)oc4c3)co2)[C@@H](c2ccc(F)cc2)C1,AC50,[1],25.7 µM (active)
same,outcome,[2],inactive
same,outcome,[3],inactive
same,AC50,[4],27.4 µM (active)
same,outcome,[6],inactive
same,outcome,[7],inactive
same,outcome,[17],inactive
same,outcome,[20],inactive
same,outcome,[19],inactive
same,outcome,[10],inactive
same,outcome,[15],inactive
same,outcome,[16],inactive
same,outcome,[11],inactive
CNCc1cc(F)ccc1Oc1ccc(Cl)c(Cl)c1,outcome,[1],inactive
same,outcome,[2],inactive
same,outcome,[3],inactive
same,outcome,[4],inactive
same,outcome,[6],inactive
same,outcome,[7],inactive
same,outcome,[14],inactive
same,outcome,[10],inactive
same,outcome,[11],inactive
CCCCc1ccc2c(n1)[C@@H](c1ccc(OC)cc1C[C@H](C)C(=O)O)[C@H](C(=O)O)[C@H]2c1ccc2c(c1)OCO2,outcome,[1],inactive
same,outcome,[2],inactive
same,outcome,[4],inactive
same,outcome,[12],inactive
same,outcome,[6],inactive
same,outcome,[7],inactive
same,outcome,[8],inactive
same,outcome,[20],inactive
same,outcome,[19],inactive
same,outcome,[9],inactive
same,outcome,[15],inactive
same,outcome,[11],inactive
Nc1ccc(S(=O)(=O)c2ccc(N)cc2)cc1,outcome,[1],inactive
same,outcome,[2],inactive
same,outcome,[3],inactive
same,outcome,[5],inactive
same,outcome,[6],inactive
same,outcome,[7],inactive
same,outcome,[20],inactive
same,outcome,[19],inactive
same,outcome,[9],inactive
same,outcome,[14],inactive
same,outcome,[10],inactive
same,outcome,[15],inactive
same,outcome,[16],inactive
same,outcome,[11],inactive
